Screening data: PubChem BioAssay, National Center for Advancing Translational Sciences (NCATS)
ALOX12 inh: ALOX12 (human) lipoxygenase inhibition. purified 12hLO, xylenol orange hydroperoxide absorbance. Potency, µM (series often up to 108 µM), without a hit: top-dose activity change, negative = inhibition, actives largely listed as inhibitors. 580,000 compounds, 1.1% hits. AID 1671190; also: potency is read from the fitted curve at half-maximal effect; % is scaled to controls: 0 for no effect and ±100 for the full control effect
Target sequence (P18054 whole entry, looked up): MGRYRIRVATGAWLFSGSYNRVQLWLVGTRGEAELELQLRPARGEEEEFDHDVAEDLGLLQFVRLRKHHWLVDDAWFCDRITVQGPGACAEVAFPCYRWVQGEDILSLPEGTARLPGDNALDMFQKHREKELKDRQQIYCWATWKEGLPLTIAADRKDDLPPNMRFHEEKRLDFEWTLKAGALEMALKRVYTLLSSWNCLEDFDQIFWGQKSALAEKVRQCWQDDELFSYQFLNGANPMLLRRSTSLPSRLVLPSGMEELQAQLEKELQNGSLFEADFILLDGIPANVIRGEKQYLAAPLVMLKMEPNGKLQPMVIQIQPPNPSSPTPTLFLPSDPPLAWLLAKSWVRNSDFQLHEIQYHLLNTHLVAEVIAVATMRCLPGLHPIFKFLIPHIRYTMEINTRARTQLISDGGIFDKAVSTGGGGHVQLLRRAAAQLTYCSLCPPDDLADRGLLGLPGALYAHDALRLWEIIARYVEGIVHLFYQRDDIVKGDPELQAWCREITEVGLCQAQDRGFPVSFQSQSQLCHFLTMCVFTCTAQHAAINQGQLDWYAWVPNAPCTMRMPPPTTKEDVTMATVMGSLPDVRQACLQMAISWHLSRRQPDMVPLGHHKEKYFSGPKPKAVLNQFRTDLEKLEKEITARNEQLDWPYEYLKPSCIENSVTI
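Purified human 12hLO (150 nM final) in 25 mM Hepes, 0.01% Triton X-100, pH 7.0 was preincubated 15 min at room temperature with compound. Then 40 uM arachidonic acid was added, 30 min. Hydroperoxide was read by Fe-XO absorbance ratio 573/405 nm.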
Vif-APOBEC3F blk: Vif-A3F binding inhibition; Potency, µM (top dose mostly 46.1 µM), inactives show at the top dose activity, negative = active; HeLa A3F-eYFP + Vif (tagged APOBEC3F with the HIV-1 protein that degrades it), YFP fluorescence increase; 390,000 compounds, 0.2% hits; AID 602313; also: potency is read from the fitted curve at half-maximal effect; % of control where 0% means no effect; nearly all actives have a fitted effect of over 65% in size
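HeLa cells stably expressing A3F-eYFP plus Vif, plated and incubated overnight at 37 deg C, then exposed to compounds overnight at 37 deg C. Blocked degradation read as raised yellow fluorescence (Ex 488/Em 500-530).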
TRPML1 blocker: human mucolipin-1 channel inhibition; Q9GZU1; TRPML1-inducible cells, Ca2+ dye fluorescence, FDSS; stronger effect = lower value; inhibition of EC80 agonist-evoked calcium signal; activity change, negative = inhibition, % (concentration not given with the values); 390,000 compounds, 0.02% hits; AID 624415; in the data active = activity change below about -50%; inconclusive = between about -30% and that limit;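 also: stimulus is agonist 54-4 at its EC80 concentration; % is scaled to controls: 0 for no effect and ±100 for the full control effect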
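TRPML1-DL cells, Tet-induced overnight (~16 h, 37 °C) at 1,500 cells/well, were loaded with Ca8 no-wash dye plus quencher for 45-90 min at room temperature. Compounds were pinned during FDSS kinetic reading; agonist 54-4 at EC80 (4 uM final) then added.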
GRP78 ERSR act: induces the endoplasmic reticulum stress response in human glioma cells. 420,000 compounds, 0.02% hits. U87-MG GRP78 promoter luciferase reporter, 16 h. Potency, µM, for the others: at the top dose activation, actives largely listed as activators; also: potency is read from the fitted curve at half-maximal effect; series mostly up to about 76 µM; % of control where 0% means no effect; nearly all actives have a fitted effect of over 35% in size
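ERSR induction read as luciferase luminescence (Bright-Glo, 10 min at room temperature) in stably transfected human U87-MG glioma cells exposed to compounds for 16 h, using GRP78 as sensor.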
TRPML1 ag: agonists of human TRPML1 channel. Q9GZU1. TRPML1-expressing cells, Ca2+ dye fluorescence, FDSS. activation, % (test concentration not listed). 410,000 compounds, 0.12% hits. AID 624414; in the data active = activation above about 50%; inconclusive = mostly about 30% to 49%; also: 0% is about no effect
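In this qHTS format, compounds were pin-transferred onto Ca8-dye-loaded TRPML1-DL cells induced with Tet overnight, and intracellular Ca2+ fluorescence was recorded kinetically for 110 s after a 10 s baseline. A subsequent 4uM final 54-4 (EC80) addition followed by a second 110 s read served as the antagonist phase.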
Vif-APOBEC3G blk: Vif-A3G binding inhibition | HeLa A3G-eYFP + Vif (tagged APOBEC3G with the HIV-1 protein that degrades it), YFP fluorescence, overnight | Potency, µM (titrated, usually from 46.1 µM), without a hit: at the top dose activity, negative = active, hits mostly inhibitors | 410,000 compounds, 0.076% hits; also: potency is read from the fitted curve at half-maximal effect; % is scaled to controls: 0 for no effect and ±100 for the full control effect; nearly all actives have a fitted effect of over 60% in size
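Read-out is eYFP fluorescence (Ex 488/Em 500-530) from Vif-expressing HeLa A3G-eYFP cells; more signal means A3G escaped Vif-mediated degradation. Cells plated overnight, compound pinned in, incubated overnight at 37 deg C.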
Active calls of the source: *; ? = inconclusive; . = no result shown; ! = a repeat was not active; [ ] = remark or other dose. This is a sample that favours compounds with a hit; in the whole collection about 1.3% have one here. Unless noted, calls follow the shape of the dose curve; as a rule, active = well fitted curve in the direction sought with a large enough effect; inconclusive = small, poorly fitted or top-dose-only effect, or another doubt; inactive = no such curve, though single readings can be large; an effect the other way counts as inactive or inconclusive.

SMILES	ALOX12 inh	Vif-APOBEC3F blk	TRPML1 blocker	GRP78 ERSR act	TRPML1 ag	Vif-APOBEC3G blk
O=C(O)CNc1ccc(S(=O)(=O)C(F)(F)F)cc1[N+](=O)[O-]	4µM*	6%	-15	-4%	0	0%
COc1cccc(OC)c1C(=O)Nc1ccc(-c2nc3ccccc3o2)cc1	40µM*	.	.	.	.	.
NC(=S)Nc1cnc2ccccc2c1	-18%	.	-16	0%	-1	-5%
Cc1ccc2nc(-c3ccco3)cc(C(=O)O)c2c1	7.9µM*!	.	.	.	.	.
O=C(Nc1c(-c2ccc3c(c2)OCO3)[nH][nH]c1=O)c1ccccc1	28µM*	.	.	-2%	-1	-6%
CC(C)(C)c1ccc(/C=N/c2sc3c(c2C#N)CCCC3)cc1	28µM*	.	.	.	.	.
CN(C)/C=C/C(=O)c1cnc(-c2ccccc2)s1	?	-7%	-1	2%	0	-8%
CSc1nnc(C)c(/C=C/Nc2ccc(F)cc2)n1	-36%	-14%	-7	-5%	3	-20%
CCN(C(=O)c1cc2sc3ccccc3c2s1)c1ccccc1	7.9µM*	.	.	.	.	.
COc1ccccc1NC(=O)c1sc2ncn(CC(=O)Nc3ccccc3)c(=O)c2c1C	7%	25µM*	2	-4%	0	-3%
Cc1ccc(-c2csc(-c3nc(-c4ccc(C)cc4C)cs3)n2)cc1	-5%	.	.	.	.	.
Cc1ccc(NC(=O)CSC2=C(C#N)C(c3ccco3)CC(=O)N2)cc1 (stereo not drawn)	?	-3%	30	2%	0	-13%
COc1cccc(C2=CC(=O)CC(c3ccco3)C2)c1 (stereo not drawn)	35µM*	-1%	9	3%	1	-2%
NC(=O)c1ccc(NC(=O)Cn2cnc3ccc(Cl)cc3c2=O)cc1	46%	.	.	.	.	.
CC(C(=O)N(C)CC(=O)Nc1ccccc1C(F)(F)F)N1CCN(Cc2ccccc2F)CC1 (stereo not drawn)	13%	.	.	.	.	.
COc1ccc(NC(=O)CN2CCCCC2)cc1S(=O)(=O)N1CCCCC1	2.5µM*	1%	-7	-4%	0	0%
Clc1ccc(CNc2nc(-c3ccccc3)no2)cc1	3%	.	.	.	.	.
C=CCNC(=O)/C=C/c1cnc2ccccc2n1	-32%	.	.	.	.	.
O=C1CCSc2ccc3ccccc3c21	5%	.	.	.	.	.
CCOc1ccc(C(NC(C)=O)c2cc(Cl)c3cccnc3c2O)cc1 (stereo not drawn)	.	.	.	0%	4	2%
Cc1oc2cc(OCC(=O)NCCCOC(C)C)ccc2c(=O)c1-c1ccc(Cl)cc1	14%	.	.	.	.	.
CN(CC(=O)N(C)C)Cc1coc(-c2ccc(Cl)cc2)n1	28%	.	.	.	.	.
CCOC(=O)COc1cc(Br)c(/C=N/Nc2ccccc2)cc1OC	?	0%	7	35µM*	0	-14%
O=C(Nc1nnc(C2CC2)s1)C1CC(c2ccccc2)=NO1 (stereo not drawn)	9%	.	.	.	.	.
Cc1ccc(-c2nc(CC(=O)NCCc3ccccc3F)cs2)o1	-34%	.	.	.	.	.
SMILES	ALOX12 inh	Vif-APOBEC3F blk	TRPML1 blocker	GRP78 ERSR act	TRPML1 ag	Vif-APOBEC3G blk
Cc1ccc(C(=O)NC(=S)Nc2ccccc2C(F)(F)F)cc1C	?	12%	-10	3%	4	0%
O=S(=O)([N-]c1nc2ccccc2nc1-[n+]1ccc(-c2ccncc2)cc1)c1ccccc1	-24%	3.5µM*	15	-4%	5	-3%
Cc1cc(C(F)(F)F)c(C#N)c(SCC(=O)Nc2nc3ccccc3s2)n1	-20%	22µM*	-15	-4%	?	?
Cc1nn(Cc2ccc(Cl)cc2)c(C)c1NS(=O)(=O)c1c(C)nn(C(F)F)c1C	-1%	.	.	.	.	.
O=C(Cc1n[nH]c(=O)c2ccccc12)NCc1ccccc1CN1CCCCC1	-1%	.	.	.	.	.
COc1cc(NC(=O)c2ccc(NS(C)(=O)=O)cc2)cc(OC)c1OC	-15%	.	.	.	.	.
C/C(=N\NC(=O)c1ccn(C)n1)c1ccc(NC(=O)c2cccc(F)c2)cc1	4.5µM*	2%	23	4%	0	2%
CC(C)c1nc2cc(NC(=O)Cc3ccc([N+](=O)[O-])cc3)ccc2o1	7%	.	.	.	.	.
